phage Ecoli inh – E. coli growth loss with phage present; growth absorbance; actives 0.26% (n = 360,000); inhibition, % at 11.9 µM; in the data active = inhibition above about 11%
E coli growth-1 – reduces bacterial viability in AddAB counter-screen; E. coli V3065 growth, OD600 absorbance, 18 h; inhibition, % at 11.9 µM; actives 0.27% (n = 330,000); AID 449728;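 active = inhibition above the campaign's mean inhibition across all tested compounds plus 3 SD, cut at about 9.9% in these data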;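 also: uninfected addAB+ strain grown without phage in ampicillin broth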
E coli growth-2 – inhibitors of Escherichia coli growth. OD600, 23 h; stronger effect = lower value. OD600 absorbance (concentration not given with the values). actives 0.21% (n = 330,000);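 active = OD600 absorbance below the run mean of sample wells minus 3.6 SD, in any replicate, cut at about 0.56 in these data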
AddAB inh – less growth of phage-infected E. coli with AddAB; inhibition, % at 11.9 µM; AID 435030; E. coli expressing H. pylori AddAB, absorbance growth; actives 0.29% (n = 330,000); in the data active = inhibition above about 12%
Tat transport – blocks Tat-dependent protein export in E. coli; E. coli MC4100 TorA-mCherry Tat export, fluorescence; inhibition, % at 10 µM; actives 0.036% (n = 340,000); AID 488895;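 active = mean replicate inhibition at least 50% and at least half of replicates individually reaching 50%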;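 also: exported cargo escapes ClpAP degradation while cytoplasmic cargo is degraded and loses fluorescence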
RecBCD conf – confirmation: growth loss of phage-infected RecBCD+ E. coli (RecBCD inhibitor screen). inhibition, % at 11.9 µM. E. coli V66 + T4 2- phage, growth OD. shares compounds with phage Ecoli inh. actives 45% (n = 890). AID 651982;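 active = mean inhibition over triplicates exceeding the hit threshold derived in the original primary screen, cut at about 11% in these data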
Ecoli viability – inhibits E. coli viability, flagging RecBCD hits as nonselective; inhibition, % at 11.9 µM; shares compounds with phage Ecoli inh; actives 29% (n = 890); absorbance (OD) growth; in the data active = inhibition above about 20%;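 also: E. coli strain V66 grown with compound alone and no phage infection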
AddAB phage OD – growth loss of phage-infected AddAB E. coli, RecBCD counter-screen | actives 45% (n = 890) | shares compounds with phage Ecoli inh | E. coli expressing H. pylori AddAB + T4 phage, OD growth; gene 2 mutant T4, recBCD-deleted host | inhibition, % at 11.9 µM;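 active = mean inhibition above the solvent-only control wells' mean plus 3 SD, cut at about 22% in these data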;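 also: higher means less bacterial growth from phage killing when AddAB is blocked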
Hits are given with their value; i = inactive; nt = no result given. Most compounds without a hit are left out; they make up all but 0.5% or so of the library.

SMILES | phage Ecoli inh | E coli growth-1 | E coli growth-2 | AddAB inh | Tat transport | RecBCD conf | Ecoli viability | AddAB phage OD
O=C(COc1ccccc1)NC1C(=O)N2C(C(=O)O)=C(Cl)CSC12 (configuration not stated) | i | i | i | i | i | nt | nt | nt
O=C(CCSc1nc2ccccc2s1)N/N=C/c1c(O)ccc2ccccc12 | 17 | 12 | nt | i | i | i | i | i
CN(N=Cc1cccs1)c1cc(=O)n(C)c(=O)[nH]1 | nt | nt | i | nt | nt | nt | nt | nt
O=Nc1c(-c2cccc([N+](=O)[O-])c2)nc2ncccn12 | 16.0 | i | nt | i | nt | 71.8 | 77.0 | 99.8
COC(=O)[C@]1(CC(C)C)NC(c2ccc(SC3CCCCC3)c(OC)c2)C2C(=O)N(C)C(=O)C21 (some centres not stated) | nt | nt | i | nt | nt | nt | nt | nt
NC(=O)/C(=C\c1ccc([N+](=O)[O-])o1)c1ccco1 | 100 | nt | nt | nt | nt | 102 | 103 | 101
S=C(NCc1ccccn1)NN=Cc1ccccn1 | 17.6 | nt | nt | nt | i | 13.6 | i | i
COc1cccc(-c2cnc(C(O)c3cc(Cl)cc(Cl)c3)[nH]2)c1 (configuration not stated) | 11.8 | nt | nt | nt | nt | 11.3 | i | i
CCCOc1ccc(NC(=O)C2CC(=O)N/C(=N/N=C(C)CCc3ccc4c(c3)OCO4)S2)cc1 (configuration not stated) | nt | nt | i | nt | nt | nt | nt | nt
CO[C@H]1/C=C/O[C@@]2(C)Oc3c(C)c(O)c4c(O)c(c5c(c4c3C2=O)NC2(CCN(CC(C)C)CC2)N=5)=NC(=O)/C(C)=C\C=C\[C@H](C)[C@H](O)[C@@H](C)[C@@H](O)[C@@H](C)[C@H](OC(C)=O)[C@@H]1C | 95 | nt | nt | nt | 107 | 95 | 99 | 100
Cn1nc(-c2ccccn2)nc2c(=O)n(C)c(=O)nc1-2 | i | i | i | i | i | nt | nt | nt
FC(F)Sc1ccc(NC(=S)NCC2CCCCC2)cc1 | 12.7 | i | i | i | i | i | i | i
C=CCn1c(O)c(N=Nc2ccccc2)c2ccccc21 | i | i | nt | i | i | nt | nt | nt
CC(C)(C)c1cc2nc3c(c(=O)n2[nH]1)CN(Cc1ccccc1)C3=O | 12.2 | i | i | i | nt | i | i | i
CN(C)c1ccc(NC(=O)Cn2cc3c(n2)CCCC3)cc1 | 12.8 | i | i | i | i | i | i | i
Cn1nnnc1SCc1ccc(F)cc1 | 19.9 | i | i | i | i | i | i | i
CCSc1nnc(NC(=O)c2cnccn2)s1 | nt | i | i | i | nt | nt | nt | nt
O=C(c1cccc(C(F)(F)F)c1)N1CCc2c([nH]c3ccccc23)C1C(F)(F)F (configuration not stated) | 75 | i | i | i | i | i | i | i
FC(F)Sc1ccc(NC(=S)NC2CCCCC2)cc1 | 12.3 | i | i | i | i | i | i | i
CCn1cc(C(=O)N[C@H](C(=O)NCCCOC)C(C)C)c(=O)c2cc3c(cc21)OCO3 | i | i | i | i | i | nt | nt | nt
Cc1ccc(C(=O)NCCN2C3=NCC(C)N3CC2Cc2ccc(O)cc2)cc1Br (configuration not stated) | nt | nt | i | nt | nt | nt | nt | nt
COCCCN1C(=O)C(=O)C(=C(O)c2ccc(OC(C)C)cc2)C1c1ccc(O)c(OC)c1 (configuration not stated) | nt | nt | i | nt | nt | nt | nt | nt
O=S(c1cc(Cl)cc(Cl)c1O)c1cc(Cl)cc(Cl)c1O | i | nt | nt | nt | nt | nt | nt | nt
CN(C)c1ccc(-c2cc(O)c3ncccc3c2)cc1 | 13.9 | 10.8 | nt | i | i | i | i | i
CC(=NN1CC(=O)NC1=O)c1ccc([N+](=O)[O-])o1 | 50 | nt | 0.13 | nt | i | 24 | 44 | 103
SMILES | phage Ecoli inh | E coli growth-1 | E coli growth-2 | AddAB inh | Tat transport | RecBCD conf | Ecoli viability | AddAB phage OD
COc1cccc(-c2cnc(C(O)c3ccc(F)c(C)c3)[nH]2)c1 (configuration not stated) | 12 | nt | nt | nt | nt | i | i | i
Nc1nc(N)c2cc(S(=O)(=O)c3cccc(C(F)(F)F)c3)ccc2n1 | 24 | nt | nt | nt | nt | 32 | 27 | 59
CN1C(=CC=NNC(=O)c2ccccc2Br)C(C)(C)c2ccccc21 | nt | nt | i | nt | nt | nt | nt | nt
CCN1CCN(c2ccc(NC(=O)c3ccc([N+](=O)[O-])o3)cc2Cl)CC1 | 20.9 | nt | i | nt | i | 16.1 | i | 101.6
COc1cccc(OCC(=O)NNC(=O)c2ccc3ccccc3c2O)c1 | 15.3 | nt | i | nt | i | i | i | i
CCOC(=O)N1CCC(N2C(=O)c3ccccc3C2Nc2cc(C)cc(C)c2)CC1 (configuration not stated) | i | i | i | i | i | nt | nt | nt
O=C(c1cnn(-c2ccccc2)c1)c1cc(Br)ccc1O | i | i | i | i | i | nt | nt | nt

Screening data as filed in PubChem.
